HT1080NT lethal – kills 2HG-producing HT-1080-NT fibrosarcoma cells | Potency, µM (top dose mostly 46.1 µM), without a hit: top-dose activity, negative = less viability, hits mostly cytotoxic | actives 1.6% (n = 360,000) | HT-1080-NT fibrosarcoma viability, CellTiter-Glo ATP luminescence, 48 h;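 also: NT is the 2HG producing partner of a matched IDH1 knockdown line; potency is read from the fitted curve at half-maximal effect; 0% = DMSO-treated cells and -100% = media-only wells without cells; nearly all actives have a fitted effect of over 55% in size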
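Read-out is CellTiter-Glo luminescence after 10 minutes at room temperature, following 48 hours' compound treatment of HT-1080-NT cells (750 cells/well, RPMI, 5% FBS, 37 degrees C).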
TDP1 cell CPT – DT40-hTDP1 cell growth loss with CPT | actives 12% (n = 420,000) | AID 686979 | Potency, µM (titrated, usually from 46.2 µM), for the others: top-dose activity change, negative = growth inhibition, actives largely listed as inhibitors | chicken DT40 Tdp1-/-;hTDP1 cells + 20 nM CPT, ATP luminescence, 48 h; also: potency is read from the fitted curve at half-maximal effect; nearly all actives have a fitted effect of over 55% in size
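Chicken DT40 Tdp1-/- cells complemented with human TDP1, 400 cells/well, exposed to compounds plus 20 nM camptothecin for at least 48 h at 37 C; viability read as ATP content by CellTiter-Glo luminescence.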
IL-1B inflam inh – inflammasome signaling inhibition, IL-1 beta readout; THP-1 LPS/ATP IL-1B secretion, AlphaLISA, 16 h; hits give low values; activity change, % at 57.5 µM; actives 4.7% (n = 360,000); in the data active = activity change below about -50%; inconclusive = mostly about -30% to -49%
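THP-1 cells pretreated 1 hr with compounds (up to 57.5 uM final), then stimulated with LPS (250 ng/mL final) plus ATP (1.25 mM final); secreted IL-1B measured by AlphaLISA after 16 hr, decreased signal indicating inhibition.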
HT1080 IDH1KD tx – HT-1080 IDH1 knockdown cell toxicity (counter line). HT-1080 IDH1 knockdown viability, ATP luminescence, 48 h. Potency, µM (top dose mostly 46.1 µM), for the others: top-dose activity, negative = toxicity, usual class: cytotoxic. actives 2% (n = 360,000);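 also: potency is read from the fitted curve at half-maximal effect; 0% = DMSO wells and -100% = cell-free medium wells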
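Assay cells: HT-1080 with IDH1 knockdown, 750 per well, RPMI/5% FBS. Exposure: 48 h at 37 °C following 2 h pre-incubation. Read: CellTiter-Glo luminescence; fitted concentration-response, curve class assigned.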
DT40 TDP1 no CPT – qHTS for Inhibitors of human tyrosyl-DNA phosphodiesterase 1 (TDP1): qHTS in cells in absence of CPT; DT40 Tdp1-/- hTDP1 cells, no CPT, ATP luminescence, 48 h; Potency, µM (series often up to 46.2 µM), for inactives: at the highest dose activity change, negative = growth inhibition, hits mostly inhibitors; actives 15% (n = 420,000); AID 686978, 2013; also: potency is read from the fitted curve at half-maximal effect; nearly all actives have a fitted effect of over 55% in size
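No-CPT arm: Tdp1-/-;hTDP1 DT40 cells (400/well) plus compounds, incubated ≥48 hr at 37 °C. Readout CellTiter-Glo luminescence.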
An asterisk follows results filed as active; ? = inconclusive; · = no result given; [ ] = another dose, or the depositor's remark. An excerpt weighted towards active compounds, which were near 19% of everything screened. Unless noted, calls follow the shape of the dose curve; as a rule, active = well fitted curve in the direction sought with a large enough effect; inconclusive = small, poorly fitted or top-dose-only effect, or another doubt; inactive = no such curve, though single readings can be large; an effect the other way counts as inactive or inconclusive. Unless noted, % is scaled to controls: 0 for no effect and ±100 for the full control effect.

SMILES	HT1080NT lethal	TDP1 cell CPT	IL-1B inflam inh	HT1080 IDH1KD tx	DT40 TDP1 no CPT
O=C(Cn1cnc2c(oc3nc4c(cc32)CCCC4)c1=O)Nc1cccc(Cl)c1	-25%	23µM*	8	0%	12µM*
CSc1ccc(CCNC(=O)c2c(C)oc3ncn(C)c(=O)c23)cc1	·	?	·	·	18µM*
O=C(N/N=C/c1ccc(OC(=O)c2ccccc2)c([N+](=O)[O-])c1)c1ccc(O)cc1	-1%	?	48	-9%	-28%
O=C(NCc1ccccn1)c1cc(-c2ccc(Cl)cc2)oc1C(F)(F)F	-2%	?	-21	-3%	?
CCN(CC)CC#Cc1ccc(C)cc1	14%	4%	25	9%	-24%
NNC(=O)c1cc(Br)cs1	6%	?	107	4%	11%
CCOCCCNC(=O)/C(C#N)=C/c1ccc([N+](=O)[O-])o1	?	1.3µM*	-111*	7.3µM*	1.8µM*
O=C(Nc1ccc(S(=O)(=O)N2CCCCC2)cc1)c1ccc(=O)[nH]c1	-6%	?	91	-6%	?
Cc1ccc(Cl)cc1-n1ncc2c(NCCCc3ccccc3)ncnc21	·	7.3µM*	·	·	?
CCOc1ccccc1Nc1sc(C(=O)c2ccccc2)c(N)c1C(=O)Nc1ccccc1	·	10µM*	·	·	9.2µM*
Cc1ccc(SC[C@H](CC(C)C)N2CCN(CCc3ccccc3)CCC2=O)cc1	-25%	?	26	-15%	?
Cc1ccc(S(=O)(=O)N(CC(=O)Nc2ccc(C)cc2C)C(=O)N2CCN(C)CC2)cc1	7%	-12%	-24	10%	-11%
CC(C)CNC(=O)C1Nc2ccc(OC(F)(F)F)cc2C2C=CCC12 (stereo not drawn)	0%	?	-6	11%	13µM*
CCOC(=O)C1(CCc2ccccc2)CCN(Cc2cccc3nccnc23)CC1	-3%	21µM*	?	-13%	16µM*
CSC1=NC2(CC(c3ccccc3)Oc3cc(O)ccc32)CC(C)(C)N1 (stereo not drawn)	-15%	23µM*	1	-18%	21µM*
N#Cc1c(N(CC(=O)O)CC(=O)O)sc(C(=O)O)c1CC(=O)O	·	-4%	·	·	-22%
CCOc1ccc(C(=O)NC(=S)Nc2ccccc2N2CCCCC2)cc1[N+](=O)[O-]	3%	18µM*	2	9%	?
Cc1ccc2oc(=O)n(Cc3ccccc3Cl)c2c1	·	1%	·	·	-13%
CN(C)c1ccc(Nc2nc3ccccc3n3nnnc23)cc1	·	?	·	·	23µM*
O=C(CCC1N=C2c3ccccc3N=C(SCc3ccc(F)cc3)N2C1=O)NC1CCCCC1 (stereo not drawn)	·	21µM*	·	·	10µM*
Cn1nc(CC(=O)NC2CCCCCCCCCCC2)c2ccccc2c1=O	-16%	18µM*	18	0%	18µM*
COc1ccc(CNC/C=C/c2ccccc2)cc1	-5%	?	-14	-1%	?
COC(=O)c1cc(NC(=O)CC2SC(=Nc3ccccc3)N(CCc3c[nH]c4ccccc34)C2=O)cc(C(=O)OC)c1 (stereo not drawn)	?	16µM*	-14	?	?
Cc1c(C(=O)Nc2ccc(S(=O)(=O)NCC3CCCO3)cc2)cccc1[N+](=O)[O-] (stereo not drawn)	0%	?	-14	-2%	?
CC(=O)Oc1c(Cl)cc(N(C(C)=O)S(=O)(=O)c2ccccc2)c2ccccc12	?	10µM*	186	?	4.6µM*
SMILES	HT1080NT lethal	TDP1 cell CPT	IL-1B inflam inh	HT1080 IDH1KD tx	DT40 TDP1 no CPT
Cc1[nH]nc2c1C(c1cccc(O)c1)C1=C(CC(C)(C)CC1=O)N2 (stereo not drawn)	-6%	5%	44	-10%	-8%
Cc1oc2ncn(CC(C)C)c(=O)c2c1C(=O)NCCc1ccc(Cl)cc1	·	?	·	·	15µM*
COc1cc(C(=O)NNC(=O)/C=C/c2ccccc2)cc(OC)c1OC	-6%	-1%	-74*	-23%	-22%
O=C1CC(NS(=O)(=O)c2cccs2)CN1c1cccc(F)c1 (stereo not drawn)	13%	?	-4	9%	?
CC(C)n1nnnc1C1c2ccccc2C(=O)N1CCc1c[nH]c2ccccc12 (stereo not drawn)	2%	?	-1	12%	?
Cc1ccccc1NC(=O)CN1C(=O)CCn2nc(-c3cccn3C)cc21	·	-2%	·	·	-5%
COc1ccc(/C=C/C(=O)NCC2COc3ccccc3O2)c(OC)c1 (stereo not drawn)	-6%	-30%	-59*	1%	?
CN(Cc1ccon1)C(=O)c1cnn(-c2nccc(-c3ccc4c(c3)OCO4)n2)c1C1CC1	·	1%[9.04 µM]	·	·	-15%
COc1ccc(CCNCc2ccc(OCc3ccccc3)cc2)cc1	?	?	-99*	18µM*	?
Cc1ccc(CCNc2ncnc(Cl)c2N)cc1	0.65µM*	0.46µM*	-22	?	0.52µM*
CSCCC(NS(=O)(=O)c1ccc(C)cc1)C(=O)NC1CCCCC1 (stereo not drawn)	-2%	-9%	26	-6%	-7%
CC(OC(=O)c1cc(O)c2ccccc2c1O)C(=O)Nc1ccc(C(N)=O)cc1 (stereo not drawn)	16µM*	?	38	?	?
CNC(=S)N/N=C(\C)c1ccc(C)c(C)c1	0%	2.6µM*	-7	-3%	3.3µM*
COCc1cc(C)nc(OC)c1C(N)=O	14%	24%	-17	19%	-6%
CCOc1ccccc1NC(=O)COC(=O)CNS(=O)(=O)c1ccc(C)cc1	23%	9%	-4	-2%	-14%
CCN(CC(=O)NC1CCS(=O)(=O)C1)c1ccc([N+](=O)[O-])cc1C#N (stereo not drawn)	-4%[9.24 µM]	-24%	12	1%	1%
O=C(C1CC1)N1CCc2cc(Br)cc(S(=O)(=O)N3CCCCCC3)c21	-9%	?	-1	-16%	21µM*
CC(Oc1ccc(Cl)cc1)C(=O)Nc1ccccc1N1CCOCC1 (stereo not drawn)	2%	?	6	3%	21µM*
CCOC(=O)N1CCN(C(=O)CSCC(=O)Nc2nc(-c3ccc4c(c3)OCO4)cs2)CC1	-14%	21µM*	?	-13%	21µM*
CCN1C(=O)[C@H]2[C@@H](c3ccc(C)cc3)N3C(=O)N(c4ccc(OC)cc4)C(=O)[C@@]3(C)[C@H]2C1=O	-17%	-1%	16	1%	-4%
